Assay results reported in PubChem BioAssay (NCI).
About 83,000 compounds went through this panel and 20% of them were active in at least one assay; those are over-represented in the sample as a whole.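 Testing used 96-well plates and a 48-hour single-concentration exposure. Example: -40 means 40% of the starting cells died.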 Values without a mark were called inactive. Active and inactive are the calls of the source.

What follows are compounds tested on UO-31 renal (assay: NCI-60 one-dose screen, 48 h (100 = growth as untreated, 0 = no growth, -100 = all killed)). Conditions: 10 µM unless noted.
Experimental: Growth inhibition of the UO-31 human tumor cell line is measured as a screen for anti-cancer activity. Cells are grown in 96 well plates and exposed to the test compound for 48 hours. Compounds are tested at a single concentration, which is 10^-5 M for most compounds. The reported endpoint is percent growth (GI% or GIPRCNT), where numbers from 0 - 100% represent growth inhibition, and numbers from -100% - 0 represent cell death. For example, a value of 40 represents 60% growth inhibition. A value of 0 means no net growth occurred over the course of the experiment. A value of -40 indicates 40% of cells at the beginning of the experiment died by the end of the experiment. A value of -100 means all cells are dead at the end of the experiment.
NCI-60 Human Tumor Cell Lines Screen was performed using the standard one-dose NCI protocol, which is described in more detail at https://dtp.cancer.gov/discovery_development/nci-60/default.htm.
Compounds with GIPRCNT values below 10 were considered active. Activity score was based on GIPRCNT using the following formula: […]
Score is 0 for GIPRCNT values of 100 or above, 50 for GIPRCNT values of 0, and 100 for GIPRCNT values of -100.

Structure (SMILES)	growth
CN1CCC(=C2c3ccccc3C=Cc3ccccc32)CC1	67%
CCCCn1c(=O)[nH]c(N)c(C(c2ccc(F)cc2)c2c(N)[nH]c(=O)n(CCCC)c2=O)c1=O	103%
CCOC(=O)c1c(C)nc2c(c1N)/C(=C/c1cc(OC)c(OC)c(OC)c1)C(=O)N2c1ccc(OC)cc1	55.7%
CCN(CC)CCOC(=O)Nc1ccccc1Cl	80.4%
Cc1cnc(Nc2ccc(N3CCN(C)CC3)cc2)nc1Nc1ccc(Cl)c(NS(=O)(=O)C(C)(C)C)c1	-20.7% (active)
Nc1c(C(=O)c2ccc(Cl)s2)sc2nc3c(cc12)CCCC3	81.2%
Cc1ccc(O)c(C(=O)c2ccccc2Cl)c1	79.7%
OC(c1cccc(OCc2ccccc2)c1)c1nnc(-c2ccccc2)o1 (stereo not given)	68.1%
CC(C)c1ccc(C(=O)OC(=O)c2ccc(C(C)C)cc2)cc1	83.9%
COc1ccc(C2CC(c3cnccn3)=NN2)cc1OC (stereo not given)	88.7%
Cc1ccc(NC(=O)C(Cl)Cl)cc1	83%
COc1ccc2cc(-c3ccc(C(=O)NN)c(C)n3)ccc2c1	83.5%
CCc1nc2ccccc2[nH]1	80.1%
CC(=O)Nc1ccc2c(c1)Cc1c(F)cccc1-2	49.2%
COc1ccc(OC)c(Nc2nc3nonc3nc2Nc2cccc(Br)c2)c1	3.39% (active)
COc1ccc(/C=C2\COc3ccc(O)c(O)c3C2=O)c(OC)c1	34.5%
C[N+](C)(C)CCOC(OCC[N+](C)(C)C)(c1ccccc1)c1ccccc1	89.1%
CN(C)c1ccc(-c2cc(-c3ccc(Nc4nc(Nc5ccccc5)nc(Nc5ccc(Cl)cc5)n4)cc3)nc(N)n2)cc1	39%
Cc1c(C(=O)O[C@H]2[C@@H]3[C@H](C)CC[C@H]3[C@]3(C)O[C@@]2(C2CCCCC2)C[C@H]3OC(=O)CO)ccc2ccccc12	-11.7% (active)
C=C(C)C1CCC(=C)C2CCC3(C)OC12/C=C(/COC(C)=O)CCC3O (stereo not given)	92.7%

Structure (SMILES)	growth
COc1ccc(/C=C(\C#N)n2nnc3ccccc32)cc1	33.2%
CN(C)c1ccc(/C=N/NC(=O)COc2cc(=O)n(C)c3ccccc23)cc1	71.7%
Cc1ccc(S(=O)(=O)NN/C(N)=N\S(=O)(=O)c2cc(C)c(Cl)cc2SCc2ccccc2)cc1	77.9%
Cc1cnc(Nc2ccc(OCCN3CCCC3)cc2)nc1NCc1ccco1	47.8%
COc1ccc(/C(C)=N/NS(=O)(=O)c2ccc(C)cc2)cc1OC	103%
N#Cc1cccc(-c2nc3ccccn3c2NCCN2CCOCC2)c1	73.3%
N=C(N)c1ccc(-c2ccc(-c3ccc(Cl)cn3)s2)cc1	57.6%
Cc1ccc(S(=O)(=O)Nc2sccc2-c2nc(-c3ccccc3)no2)cc1	70.4%
CCCNCC(=O)Nc1ccc(C(=O)OC(C)(C)CC)cc1	86.3%
CCC(=O)OC1=C(C)SC2=NC(c3ccc(Cl)c(Cl)c3)=CC(c3cc(OC)c(OC)c(OC)c3)N21 (stereo not given)	82.1%
CCOC(=O)c1c(C)[nH]c(C(=O)CCC(=O)OC)c1C	92.7%
CCCCNC(=O)NS(=O)(=O)c1ccc(N2N=C(c3ccc(C)cc3C)CC2c2ccc(N(C)C)cc2)cc1 (stereo not given)	51.4%
O=C1CSC(c2ccccc2O)N1c1nnc(Cn2cnnc2)o1 (stereo not given)	46.7%
CCN(CC)c1ccc(Nc2ccc(CC(=O)c3ccccc3)cc2)cc1	71.5%
N[C@@H]1CCC[C@H]1NCCCCN1C(=O)c2cccc3cccc(c23)C1=O	56.2%
COc1ccc(Oc2nc(Nc3ccc(N4CCCCC4)nc3)ncc2NC(=O)c2cc(OC)cc(OC)c2)cc1	33.3%
Cc1cc(N(CCCNc2ccnc3cc(Cl)ccc23)Cc2ccccn2)nc(N2CCOCC2)n1	63.9%
CC(C)OCCCNCC(=O)Nc1ccc(S(=O)(=O)c2ccc(NC(=O)CNCCCOC(C)C)cc2)cc1	90.8%
COc1cc(-c2cc(-c3ccc(Nc4nc(Nc5ccccc5)nc(Nc5ccc(Cl)cc5)n4)cc3)nc(N)n2)cc(OC)c1OC	43.1%
C=C1c2c(C)nn(-c3ccc(O)cc3)c2N(C)C23C[C@@H]1C1(C)c4c(C)nn(-c5ccc(O)cc5)c4N(C)C(C)(C[C@H]12)C3 (stereo not given in full)	22.4%
